Compounds without any hit were thinned out: in the full panel of roughly 79,000, 15% have a hit. A number with no mark means an inactive call. Active and inactive are the calls of the source. Cut-off read from the data, not from the text of the source: active = growth inhibition above about 70%; inactive = the rest. Where a SMILES comes first, the peptide text is derived from it. Bridges are numbered along the chain shown (N, C = ends). Roman numbers before positions name the chains, in order. [ ]: non-standard residue; d: D form. The star is where a group is joined. Quinoxaline2carbonyl = O=C(c1cnc2ccccc2n1)*; NMeV = CN[CH](C(=O)O)C(C)C; NMeC = CN[CH](CS)C(=O)O
Experiment: NCI Yeast Anticancer Drug Screen. Data for the mec2-1 strain (AID 157)
Details: S. cerevisiae mec2-1 strain, at 50.0 µM, stronger effect = higher value
Method in brief: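 Each compound was tested on mec2-1 yeast, a strain altered in DNA damage repair or cell cycle control. Growth inhibition is reported relative to vehicle.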

| SMILES | growth inhibition |
| --- | --- |
| [N-]=[N+]=CC(=O)CCC(=O)C=[N+]=[N-] | -24% |
| CC(=O)CCC(=O)O.[Ni] | 0.2% |
| CCN1/C(=C/C=C2\CCC(/C=C/c3sc4ccc(Cl)cc4[n+]3CC)=C2N(c2ccccc2)c2ccccc2)Sc2ccc(Cl)cc21 | 32.2% |
| Cn1cnc([N+](=O)[O-])c1[Se]c1nc(N)nc2nc[nH]c12 | -12% |
| CCC1(CCBr)C(=O)NC(=O)NC1=O | 3.35% |
| O=C(CBr)OCCOC(=O)CBr | 18.4% |
| Cc1ncc([N+](=O)[O-])n1C(C)C(=O)Nc1ccc(N(CCCl)CCCl)cc1 (configuration not stated) | 10.3% |
| O=S(=O)(Nc1ccc(-c2ccccc2)cc1)c1ccc([As](=O)(O)O)cc1 | 24.7% |
| Cc1ccc([NH-])cc1.Cc1ccc([NH-])cc1.[Cl][Pt+2][Cl] | -6.8% |
| [Se]=[Mo]=[Se] | -8.3% |
| CN(C)C1(c2ccc3ccccc3c2)CSC1 | -16.6% |
| C=C[C](=C)[Pb]([CH2]C)([CH2]C)[CH2]C | 4.75% |
| CC(=O)CC(C)=O.CC(=O)CC(C)=O.CC(=O)CC(C)=O.[La] | 1.35% |
| CCOc1ccc2ccccc2c1OP(=O)(OCC)OCC | 22% |
| CC12CCC3C4CCC(=O)C=C4CCC3C1CC1CC(=O)OC12 (configuration not stated) | 1% |
| COc1ccc(S(=O)(=O)F)cc1NC(=O)c1ccc2ccccc2c1O | 7.75% |
| CC1NC(=O)C(NC(=O)c2cnc3ccccc3n2)COC(=O)C(C(C)C)N(C)C(=O)C2CSSCC(C(=O)N(C)C(C(C)C)C(=O)OCC(NC(=O)c3cnc4ccccc4n3)C(=O)NC(C)C(=O)N2C)N(C)C1=O (configuration not stated) (I: Quinoxaline2carbonyl-SA[NMeC][NMeV] / II: Quinoxaline2carbonyl-SA[NMeC][NMeV]; ester I:1-II:C, I:C-II:1; disulfide I:3-II:3; configuration not given here) | 90.5% (active) |
| CN(N)/N=N/c1nc[nH]c1[N+](=O)[O-] | -24.6% |
| C[N+](C)(C)CC1CCC/C1=N/O (configuration not stated) | 13.4% |
| CCCn1cc2c3c(cccc31)[C@H]1C[C@@H](C)CN(C)[C@@H]1C2 | 45.4% |

| SMILES | growth inhibition |
| --- | --- |
| CNC(C)Cc1ccccc1OC (configuration not stated) | -12.4% |
| CO[C@H](C)[C@](O)(C(=O)OCC1=CCN2CC[C@@H](O)[C@H]12)C(C)C | -37.6% |
| CC1CN=C(NCc2ccccc2)S1 (configuration not stated) | 16.6% |
| C#CC1(OC(C)=O)CCC2C3CCC4=CC(=O)CCC4(C)C3CCC21C (configuration not stated) | 6.1% |
| NC(c1ccccc1)P(=O)(O)O (configuration not stated) | -20.4% |
| CNC(=O)O/N=C(\SC)C(=O)N(C)C | -27.2% |
| Cc1cccc(C)c1NC(N)=S | 6.15% |
| CCC[As](=O)(O)CC[As](=O)(O)CCC | 34.2% |
| C=[CH][Pb]([CH]=C)([CH]=C)[O]C(C)=O | 98% (active) |
| Cc1nc2ccccc2c(=O)n1-c1ccccc1 | -15.9% |
| O=[N+]([O-])c1cccc(C(Cl)Cl)c1 | -4.7% |
| COC(=O)C1=C(O)C(C(=O)OC)C2/C(=[N+](/[O-])O)c3c(cc([N+](=O)[O-])cc3[N+](=O)[O-])C1C2[N+](=O)[O-] (configuration not stated) | 81% (active) |
| CC(=O)Cc1c[nH]c2ccccc12 | -41.3% |
| CN1CN(c2ccccc2)C2(CCN(CCC3COc4ccccc4O3)CC2)C1=O (configuration not stated) | -10.3% |
| C[As+](c1ccccc1)(c1ccccc1)c1cccc2ccccc12 | 38.9% |
| C=CCOCN1c2cc(OC)c([C@@]3(C(=O)OC)C[C@@H]4CN(CCc5c3[nH]c3ccccc53)C[C@](O)(CC)C4)cc2[C@@]23CCN4CC=C[C@@](CC)([C@@H](OC(C)=O)[C@](O)(C(=O)OC)[C@H]12)[C@H]43 | -8.75% |
| CS(=N)(=O)CCC(N)P(=O)(O)O (configuration not stated) | -37.6% |
| Cc1ccc(S(=O)(=O)Nc2cc(C)cc(CCN)c2C)cc1 | -11.6% |
| CCN(CC)CCn1c(=O)c2ccccc2n(CCN(CC)CC)c1=O | 13.1% |

Experiment: NCI Yeast Anticancer Drug Screen. Data for the sgs1 mgt1 strain (AID 161);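 note: 0% = growth of cultures given vehicle only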
Details: S. cerevisiae sgs1 mgt1 strain, at 50.0 µM, stronger effect = higher value
Method in brief: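 Inhibition of yeast growth, normalised to vehicle-treated controls, is reported for a strain bearing genetic alterations in DNA damage repair.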

| SMILES | growth inhibition |
| --- | --- |
| [N-]=[N+]=CC(=O)CCC(=O)C=[N+]=[N-] | -27.1% |
| CC(=O)CCC(=O)O.[Ni] | -7.45% |
| CCN1/C(=C/C=C2\CCC(/C=C/c3sc4ccc(Cl)cc4[n+]3CC)=C2N(c2ccccc2)c2ccccc2)Sc2ccc(Cl)cc21 | 64.9% |
| Cn1cnc([N+](=O)[O-])c1[Se]c1nc(N)nc2nc[nH]c12 | -26.8% |
| CCC1(CCBr)C(=O)NC(=O)NC1=O | 11.8% |
| O=C(CBr)OCCOC(=O)CBr | -8.5% |
| Cc1ncc([N+](=O)[O-])n1C(C)C(=O)Nc1ccc(N(CCCl)CCCl)cc1 (configuration not stated) | 3.5% |
| O=S(=O)(Nc1ccc(-c2ccccc2)cc1)c1ccc([As](=O)(O)O)cc1 | 54.2% |
| Cc1ccc([NH-])cc1.Cc1ccc([NH-])cc1.[Cl][Pt+2][Cl] | 3.95% |
| [Se]=[Mo]=[Se] | -29.9% |
| CN(C)C1(c2ccc3ccccc3c2)CSC1 | 0.55% |
| C=C[C](=C)[Pb]([CH2]C)([CH2]C)[CH2]C | -10.5% |
| CC(=O)CC(C)=O.CC(=O)CC(C)=O.CC(=O)CC(C)=O.[La] | 12.2% |
| CCOc1ccc2ccccc2c1OP(=O)(OCC)OCC | 38.9% |
| CC12CCC3C4CCC(=O)C=C4CCC3C1CC1CC(=O)OC12 (configuration not stated) | 0.4% |
| CC1NC(=O)C(NC(=O)c2cnc3ccccc3n2)COC(=O)C(C(C)C)N(C)C(=O)C2CSSCC(C(=O)N(C)C(C(C)C)C(=O)OCC(NC(=O)c3cnc4ccccc4n3)C(=O)NC(C)C(=O)N2C)N(C)C1=O (configuration not stated) (I: Quinoxaline2carbonyl-SA[NMeC][NMeV] / II: Quinoxaline2carbonyl-SA[NMeC][NMeV]; ester I:1-II:C, I:C-II:1; disulfide I:3-II:3; configuration not given here) | 90% (active) |
| CN(N)/N=N/c1nc[nH]c1[N+](=O)[O-] | -2.6% |
| C[N+](C)(C)CC1CCC/C1=N/O (configuration not stated) | -0.5% |
| CCCn1cc2c3c(cccc31)[C@H]1C[C@@H](C)CN(C)[C@@H]1C2 | 41% |

| SMILES | growth inhibition |
| --- | --- |
| CNC(C)Cc1ccccc1OC (configuration not stated) | -1.2% |
| CO[C@H](C)[C@](O)(C(=O)OCC1=CCN2CC[C@@H](O)[C@H]12)C(C)C | -8.8% |
| CC1CN=C(NCc2ccccc2)S1 (configuration not stated) | -33.5% |
| C#CC1(OC(C)=O)CCC2C3CCC4=CC(=O)CCC4(C)C3CCC21C (configuration not stated) | 4.4% |
| NC(c1ccccc1)P(=O)(O)O (configuration not stated) | -29.9% |
| CNC(=O)O/N=C(\SC)C(=O)N(C)C | -5.05% |
| Cc1cccc(C)c1NC(N)=S | -10.6% |
| CCC[As](=O)(O)CC[As](=O)(O)CCC | 59.3% |
| C=[CH][Pb]([CH]=C)([CH]=C)[O]C(C)=O | 97.9% (active) |
| Cc1nc2ccccc2c(=O)n1-c1ccccc1 | 0% |
| O=[N+]([O-])c1cccc(C(Cl)Cl)c1 | 22.4% |
| COC(=O)C1=C(O)C(C(=O)OC)C2/C(=[N+](/[O-])O)c3c(cc([N+](=O)[O-])cc3[N+](=O)[O-])C1C2[N+](=O)[O-] (configuration not stated) | 87.8% (active) |
| CC(=O)Cc1c[nH]c2ccccc12 | -9.35% |
| CN1CN(c2ccccc2)C2(CCN(CCC3COc4ccccc4O3)CC2)C1=O (configuration not stated) | -10.1% |
| C[As+](c1ccccc1)(c1ccccc1)c1cccc2ccccc12 | 21.2% |
| C=CCOCN1c2cc(OC)c([C@@]3(C(=O)OC)C[C@@H]4CN(CCc5c3[nH]c3ccccc53)C[C@](O)(CC)C4)cc2[C@@]23CCN4CC=C[C@@](CC)([C@@H](OC(C)=O)[C@](O)(C(=O)OC)[C@H]12)[C@H]43 | 2.35% |
| CS(=N)(=O)CCC(N)P(=O)(O)O (configuration not stated) | 6.85% |
| Cc1ccc(S(=O)(=O)Nc2cc(C)cc(CCN)c2C)cc1 | -14.6% |
| CCN(CC)CCn1c(=O)c2ccccc2n(CCN(CC)CC)c1=O | 22.5% |

Reference: PubChem BioAssay (NCI)
